The values that follow come from the supplement of paper PMC4840960.

Values without a mark were called inactive.

This test relates to E18 rat cortical neuron-glia co-culture. As to the kind of experiment: myelination (MBP fiber length per Olig2+ nucleus), % of 1 µM DAPT response (DMSO = 0) (% of DAPT); higher = more myelination, active = 50 or more. Particulars: 5 µM; treatment time: 8 days (DIV5-DIV13). Put shortly:
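Four 10X fields in each of duplicate wells were analysed after cultures were fixed in 4 % paraformaldehyde and immunostained for MBP and Olig2, with DAPI as the nuclear counterstain. The cultures were papain-dissociated primary E18 rat cortical co-cultures at 20,000 cells/well on poly-d-lysine/laminin 96-well plates, dosed with library compounds at 1 or 5 µM in myelination medium from DIV5 to DIV13. The myelination readout was continuous straight MBP fiber length per Olig2+ nucleus, with 0.1 % DMSO set to 0 and a 1 µM positive control set to 100.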
As to `CSc1ccc2c(c1)N(CCC1CCCCN1C)c1ccccc1S2` (stereo unspecified) [Thioridazine], the myelination is below -29.5.
`CC(C)(C)NC(=O)[C@@H]1C[C@@H]2CCCC[C@@H]2CN1C[C@@H](O)[C@H](Cc1ccccc1)NC(=O)[C@H](CC(N)=O)NC(=O)c1ccc2ccccc2n1` [Saquinavir]: the myelination is below -37.3.
As to `C[C@@H]1CN(CCCn2c3ccccc3c3ccccc32)C[C@H](C)N1` [Rimcazole], the myelination is below -33.5.
The figure for `Nc1nc(O)c2ncn(CCC(CO)CO)c2n1` [Penciclovir] is below -37.3.
For `O=C(NCC1CCCCN1)c1cc(OCC(F)(F)F)ccc1OCC(F)(F)F` (stereo unspecified) [Flecainide], the myelination was below -49.1.
With `C[C@@H]1C[C@H]2[C@@H]3CCC4=CC(=O)C=C[C@]4(C)[C@@]3(F)[C@@H](O)C[C@]2(C)[C@@]1(O)C(=O)CO` [Dexamethasone], the myelination is below -84.9.
As for `OCCN1CCN(CCCN2c3ccccc3Sc3ccc(C(F)(F)F)cc32)CC1` [Fluphenazine], the myelination was below -37.3.
The figure for `COc1cccc2c1C(=O)c1c(O)c3c(c(O)c1C2=O)C[C@@](O)(C(=O)CO)C[C@@H]3O[C@H]1C[C@H](N)[C@H](O)[C@H](C)O1` [Doxorubicin] is below -69.3; for `CC(C)c1ccc2c(c1)c(SC(C)(C)C)c(CC(C)(C)C(=O)O)n2Cc1ccc(Cl)cc1` it is below -35.1.
Consider `Cc1c2oc3c(C)ccc(C(=O)N[C@@H]4C(=O)N[C@H](C(C)C)C(=O)N5CCC[C@H]5C(=O)N(C)CC(=O)N(C)[C@@H](C(C)C)C(=O)O[C@@H]4C)c3nc-2c(C(=O)N[C@@H]2C(=O)N[C@H](C(C)C)C(=O)N3CCC[C@H]3C(=O)N(C)CC(=O)N(C)[C@@H](C(C)C)C(=O)O[C@@H]2C)c(N)c1=O` [Dactinomycin], for which the myelination is below -33.5.
Turning to `Cc1cccc(CN2CCN(C(c3ccccc3)c3ccc(Cl)cc3)CC2)c1` (stereo unspecified) [Meclizine], the myelination was below -51.3.
